Drawing on PubChem BioAssay (EPA / NIEHS), this text covers outcome and AC50 for six molecules.

The target in assay [1] is Glucocorticoid receptor (Homo sapiens) (UniProt P04150). Description: ATG_GR_TRANS: Attagene TRANS-FACTORIAL HepG2 Assay for human Glucocorticoid Receptor (GR) (AID 2282978; active = hit-call score of the fitted dose curve at least 0.9, where 1 is the maximum;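 also: activators score as hits since higher reporter transcript over DMSO is fitted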). The note with it: HepG2 Attagene TRANS GR reporter, mRNA transcription. A digest of the protocol:
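Transiently transfected HepG2 cells express chimeric NR-GAL4 proteins acting on GAL4-UAS reporter units. Compounds are applied for 24 h. mRNA induction over DMSO is measured by capillary electrophoresis.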

Assay [2] deals with Bile acid receptor (Homo sapiens) (UniProt Q96RI1). Nature of the assay: ATG_FXR_TRANS: Attagene TRANS-FACTORIAL HepG2 Assay for Farnesoid X Receptor (FXR) (AID 2282979; active = hit-call score of the fitted dose curve at least 0.9, where 1 is the maximum;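 also: hits raise reporter mRNA above DMSO so AC50 marks FXR activation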). The note with it: HepG2 Attagene TRANS FXR-GAL4 reporter transcription. Summed up:
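HepG2 cells were transiently transfected with GAL4-UAS reporters driven by chimeric NR-Gal4 proteins and dosed for 24 h. Reporter mRNA was quantified by RT-PCR, fluorescent labelling, HpaI digestion and capillary electrophoresis, with gain of signal scored versus DMSO.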

Assay [3] is described as follows: ATG_M_06_TRANS: Attagene TRANS-FACTORIAL HepG2 Assay for M06 Transcription Factor (Internal Marker) (AID 2282983; active = hit-call score of the fitted dose curve at least 0.9, where 1 is the maximum;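 also: reporter transcript level by RT-PCR then capillary electrophoresis fluorescence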). The note with it: HepG2 Attagene TRANS M06 internal marker reporter. Summed up: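 mRNA levels of a reporter transcript, quantified as FAM fluorescence on capillary electrophoresis, served as readout. HepG2 cells expressing exogenous GAL4-chimera reporter constructs were exposed for 24 h. Gain of signal over DMSO was evaluated.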

Assay [4] in a line: ATG_M_32_TRANS: Attagene TRANS-FACTORIAL HepG2 Assay for M32 Transcription Factor (Internal Marker) (AID 2282984; active = hit-call score of the fitted dose curve at least 0.9, where 1 is the maximum;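 also: transcript level of a background control reporter unit measured by RT-PCR and capillary electrophoresis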). The note with it: HepG2 Attagene TRANS M32 internal marker reporter. A digest of the protocol:
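Read-out: fluorescent reporter cDNA fragments resolved by capillary electrophoresis after RT-PCR of total RNA. Transfected HepG2 cells were exposed to chemical for 24 h. Activity scored in the positive direction relative to DMSO.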

Assay [5] deals with Transcriptional activator Myb (Homo sapiens) (UniProt P10242). Description: ATG_Myb_CIS: Attagene CIS-FACTORIAL HepG2 Assay for human Myeloblastosis (Myb) Proto-Oncogene Transcription Factor (AID 2282986). The note with it: HepG2 Attagene CIS-FACTORIAL Myb reporter transcription; actives raise or lower the signal. Summed up:
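Using HepG2 liver cells bearing transiently transfected cis-promoter reporter constructs, the assay measures induction or loss of reporter mRNA after 24 hours of dosing. Detection used fluorescently labeled RT-PCR products separated by capillary electrophoresis.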

In assay [6] the target is Nuclear respiratory factor 1 (Homo sapiens) (UniProt Q16656). Nature of the assay: ATG_NRF1_CIS: Attagene CIS-FACTORIAL HepG2 Assay for human Nuclear Respiratory Factor 1 (NRF1) Orphan Gene (AID 2282987). The note with it: HepG2 NRF1 cis-element reporter, Attagene multiplex; actives raise or lower the signal. A digest of the protocol: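 Reporter mRNA induction or loss in HepG2 cells after 24 h dosing; cis-regulated reporter constructs report endogenous transcription-factor activity. Quantified by RT-PCR/capillary electrophoresis fluorescence, DMSO-referenced.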

Assay [7] deals with Myc proto-oncogene protein (Homo sapiens) (UniProt P01106). Description: ATG_Myc_CIS: Attagene CIS-FACTORIAL HepG2 Assay for human Myelocytomatosis (Myc) Proto-Oncogene Transcription Factor (AID 2282990). The conditions noted are these: HepG2, Attagene cis-reporter transcription factor activity; actives raise or lower the signal. Summed up:
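Transiently transfected HepG2 cells bearing cis-promoter reporter units for endogenous transcription factors; 24 h exposure. Reporter mRNA measured by RT-PCR, 6-FAM primer extension, HpaI cut and capillary electrophoresis; bidirectional fit relative to DMSO.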

The nature of assay [8]: ATG_NRF2_ARE_CIS: Attagene CIS-FACTORIAL HepG2 Assay for human Nuclear Factor Erythroid 2 Related Factor 2 (NFR2) response to Antioxidant Response Elements (ARE) (AID 2282992).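 As to AC50: reporter mRNA level measured by RT-PCR and capillary electrophoresis fluorescence.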 The note with it: HepG2 Attagene ARE/NRF2 reporter, transcription factor activity; actives raise or lower the signal. Summed up:
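Fluorescence intensity of reporter-specific cDNA fragments, separated by capillary electrophoresis, reflects mRNA induction in transfected HepG2 cells at 24 h. Activity is fitted bidirectionally, DMSO serving as baseline.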

A short description of assay [9]: ATG_Oct_MLP_CIS: Attagene CIS-FACTORIAL HepG2 Assay for human Octamer-Binding Transcription Factor (Oct) (AID 2282993). The note with it: HepG2 Attagene cis-factorial Oct reporter, mRNA; actives raise or lower the signal. A digest of the protocol: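 HepG2 cells transiently transfected with cis-promoter-driven multiplexed reporter transcription units, dosed for 24 h. Reporter mRNA quantified by RT-PCR, fluorescent labelling, HpaI digestion and capillary electrophoresis; bidirectional fits versus DMSO baseline.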

The target in assay [10] is Cellular tumor antigen p53 (Homo sapiens) (UniProt P04637). Nature of the assay: ATG_p53_CIS: Attagene CIS-FACTORIAL HepG2 Assay for human p53 Transcription Factor (AID 2282994). The conditions noted are these: HepG2 p53 cis-element reporter, Attagene mRNA; actives raise or lower the signal. A digest of the protocol: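 Transiently transfected HepG2 (multiple cis reporter transcription units); exposure 24 h; reporter RNA via RT-PCR, 6-FAM extension, 2 h HpaI digest at 37 C, CE detection; DMSO baseline.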

Assay [11] is described as follows: BSK_3C_TissueFactor: BioMAP Diversity Plus: 3C Assay for Tissue Factor Biomarker Activity (AID 2282997). The note with it: BioMAP 3C HUVEC, tissue factor biomarker readout; actives raise or lower the signal. A digest of the protocol:
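Tissue Factor measured by ELISA, 24 h after treatment of primary HUVEC in the BioMAP 3C setting.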

Assay [12] can be described thus: BSK_3C_uPAR: BioMAP Diversity Plus: 3C Assay for Urokinase-type plasminogen activator receptor (uPAR) Biomarker Activity (AID 2282998). The conditions noted are these: BioMAP 3C HUVEC, uPAR biomarker ELISA; actives raise or lower the signal. Summed up: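 Human umbilical vein endothelial primary cells were exposed to test chemical for 24 h. Cell-surface uPAR was then quantified by ELISA, and responses were fitted bidirectionally against DMSO as negative control and baseline.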
(An ELISA detects its analyte on a solid surface through an enzyme-linked reagent.)

A short description of assay [13]: BSK_3C_VCAM1: BioMAP Diversity Plus: 3C Assay for Vascular cell adhesion molecule 1 (VCAM1) Biomarker Activity (AID 2282999). The conditions noted are these: BioMAP 3C HUVEC, VCAM1 ELISA, cytokine-stimulated; actives raise or lower the signal. Summed up:
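HUVEC primary cells, 24 h compound exposure; VCAM-1 by ELISA; gain/loss of signal fitted bidirectionally vs DMSO baseline.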

Assay [14] in a line: BSK_4H_Eotaxin3: BioMAP Diversity Plus: 4H Assay for Eotaxin 3 Biomarker Activity (AID 2283000).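 As to outcome: CCL26 protein level quantified by ELISA in parallel with SRB cytotoxicity check.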 The note with it: primary human endothelial cells (HUVEC); actives raise or lower the signal. A digest of the protocol: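 Eotaxin-3 (CCL26) levels were measured by ELISA in HUVEC primary cultures 24 h post-dosing. Gain or loss of signal was fitted in both directions, with DMSO serving as baseline and negative control.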

In assay [15] the target is Oxysterols receptor LXR-alpha (Homo sapiens) (UniProt Q13133). Description: ATG_LXRa_TRANS: Attagene TRANS-FACTORIAL HepG2 Assay for human Liver X Receptor alpha (LXRa) (AID 2282980; active = hit-call score of the fitted dose curve at least 0.9, where 1 is the maximum). The conditions noted are these: HepG2 Attagene TRANS reporter, LXRa transactivation. Summed up:
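HepG2 cells transiently transfected with GAL4-UAS reporter units for chimeric NR-Gal4 proteins, exposed to chemicals for 24 h. Reporter mRNA quantified by RT-PCR and capillary electrophoresis; gain of signal fitted relative to DMSO.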

Assay [16] concerns the target Hepatocyte nuclear factor 4-alpha (Homo sapiens) (UniProt P41235). Description: ATG_HNF4a_TRANS: Attagene TRANS-FACTORIAL HepG2 Assay for human Hepatocyte Nuclear Factor 4 alpha (HNF4a) (AID 2282982; active = hit-call score of the fitted dose curve at least 0.9, where 1 is the maximum). The note with it: HepG2 HNF4a transactivation reporter, mRNA readout. Summed up: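 Transient MRTU transfection of HepG2, 24 h dosing. Readout: reporter mRNA via RT-PCR + capillary electrophoresis, fluorescence; activity fit upward relative to DMSO control.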

Assay [17] deals with Nuclear receptor subfamily 4 group A member 2 (Homo sapiens) (UniProt P43354). Description: ATG_NURR1_TRANS: Attagene TRANS-FACTORIAL HepG2 Assay for human Nuclear Receptor Related Protein 1 (NURR1) (AID 2282985; active = hit-call score of the fitted dose curve at least 0.9, where 1 is the maximum). The note with it: HepG2 Attagene TRANS reporter, mRNA readout. Summed up:
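Read-out: reporter mRNA induction by RT-PCR plus capillary electrophoresis with fluorescence detection, after 24 h dosing of transfected HepG2 cells. Exogenous NR-Gal4 chimera activity drives GAL4-UAS reporter; activity fitted upward versus DMSO.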

Assay [18] in a line: ATG_NF_kB_CIS: Attagene CIS-FACTORIAL HepG2 Assay for human Nuclear Factor Kappa B (NF-kB) (AID 2282991). The conditions noted are these: HepG2 Attagene cis-factorial NF-kB reporter mRNA; actives raise or lower the signal. A digest of the protocol: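 DMSO served as negative control and baseline for bidirectional curve fitting. Transiently transfected HepG2 cells were dosed for 24 h, then reporter transcripts were measured by RT-PCR with capillary electrophoresis detection.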

The target in assay [19] is Oxysterols receptor LXR-beta (Homo sapiens) (UniProt P55055). Nature of the assay: ATG_LXRb_TRANS: Attagene TRANS-FACTORIAL HepG2 Assay for human Liver X Receptor beta (LXRb) (AID 2282981; active = hit-call score of the fitted dose curve at least 0.9, where 1 is the maximum). The conditions noted are these: HepG2 Attagene TRANS GAL4-LXRb reporter, mRNA. A digest of the protocol:
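Readout: fluorescent reporter mRNA fragments resolved by capillary electrophoresis after RT-PCR. System: transiently transfected human HepG2, exogenous LXRb-Gal4 chimera driving GAL4-UAS reporter, 24 h dosing. Activity fitted upward against DMSO baseline.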

The nature of assay [20]: ATG_NFI_CIS: Attagene CIS-FACTORIAL HepG2 Assay for human Nuclear Factor I (NFI) (AID 2282989). The conditions noted are these: HepG2 cis-regulatory reporter, NFI response element transcription; actives raise or lower the signal. Summed up:
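HepG2 cells transiently transfected with cis-element-driven multiplexed reporter transcription units, dosed for 24 h. Reporter mRNA quantified by RT-PCR, fluorescent labelling, HpaI digestion and capillary electrophoresis; bidirectional fit versus DMSO baseline.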

“And” between values parts separate entries of the source, which are not always exact repeats. Identical values can stand only once. Records with an inconclusive call do not appear. The source holds several records for some structures; these can differ, active in one and inactive in another. The source made the active and inactive calls. The calls were made as follows, unless noted: active = hit-call score of the fitted dose curve at least 0.9, where 1 is the maximum; inactive = score below 0.9.

Nuclear respiratory factor 1 (Homo sapiens), sequence (Q16656 whole entry, looked up): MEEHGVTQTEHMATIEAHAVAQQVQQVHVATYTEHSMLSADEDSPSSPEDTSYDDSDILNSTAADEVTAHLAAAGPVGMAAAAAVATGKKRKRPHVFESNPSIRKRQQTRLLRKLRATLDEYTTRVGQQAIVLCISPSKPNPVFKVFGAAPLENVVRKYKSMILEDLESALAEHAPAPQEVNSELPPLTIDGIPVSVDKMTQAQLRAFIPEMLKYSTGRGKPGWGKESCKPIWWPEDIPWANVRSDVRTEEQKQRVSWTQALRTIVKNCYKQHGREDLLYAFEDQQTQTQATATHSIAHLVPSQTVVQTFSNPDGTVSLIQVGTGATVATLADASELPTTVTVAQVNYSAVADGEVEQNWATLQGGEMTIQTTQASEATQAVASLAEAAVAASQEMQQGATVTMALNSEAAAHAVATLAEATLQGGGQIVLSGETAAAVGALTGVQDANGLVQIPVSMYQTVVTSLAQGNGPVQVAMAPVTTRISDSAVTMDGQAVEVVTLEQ
Nuclear receptor subfamily 4 group A member 2 (Homo sapiens), sequence (P43354 whole entry, looked up, the tested form may be a part): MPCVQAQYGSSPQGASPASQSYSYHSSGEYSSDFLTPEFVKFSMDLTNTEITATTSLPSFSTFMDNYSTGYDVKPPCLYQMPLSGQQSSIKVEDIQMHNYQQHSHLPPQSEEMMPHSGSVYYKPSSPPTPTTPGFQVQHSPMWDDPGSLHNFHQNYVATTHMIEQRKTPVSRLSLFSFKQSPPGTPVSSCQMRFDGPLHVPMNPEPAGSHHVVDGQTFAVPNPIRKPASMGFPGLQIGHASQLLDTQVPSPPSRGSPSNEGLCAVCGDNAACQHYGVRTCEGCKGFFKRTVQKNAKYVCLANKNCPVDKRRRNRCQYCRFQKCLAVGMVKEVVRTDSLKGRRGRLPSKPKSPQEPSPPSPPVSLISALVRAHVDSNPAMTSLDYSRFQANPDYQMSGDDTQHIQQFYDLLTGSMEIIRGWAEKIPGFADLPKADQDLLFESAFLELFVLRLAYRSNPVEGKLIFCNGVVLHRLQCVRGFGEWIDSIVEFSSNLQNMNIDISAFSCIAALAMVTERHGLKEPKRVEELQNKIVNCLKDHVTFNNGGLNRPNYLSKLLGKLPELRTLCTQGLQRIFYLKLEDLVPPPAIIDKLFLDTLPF
Bile acid receptor (Homo sapiens), sequence (Q96RI1 whole entry, looked up, the tested form may be a part): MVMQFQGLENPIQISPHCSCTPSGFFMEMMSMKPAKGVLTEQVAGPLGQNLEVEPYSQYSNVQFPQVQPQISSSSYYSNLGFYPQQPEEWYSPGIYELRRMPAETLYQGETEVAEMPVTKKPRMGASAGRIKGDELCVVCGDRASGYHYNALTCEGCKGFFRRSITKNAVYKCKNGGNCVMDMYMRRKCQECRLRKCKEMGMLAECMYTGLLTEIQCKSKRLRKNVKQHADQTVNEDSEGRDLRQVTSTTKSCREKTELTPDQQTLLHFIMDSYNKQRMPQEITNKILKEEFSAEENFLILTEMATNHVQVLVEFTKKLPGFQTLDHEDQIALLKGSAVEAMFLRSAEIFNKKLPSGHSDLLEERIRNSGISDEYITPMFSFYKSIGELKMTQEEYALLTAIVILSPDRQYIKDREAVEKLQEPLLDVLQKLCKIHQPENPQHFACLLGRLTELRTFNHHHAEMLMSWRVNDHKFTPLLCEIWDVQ
Transcriptional activator Myb (Homo sapiens), sequence (P10242 whole entry, looked up): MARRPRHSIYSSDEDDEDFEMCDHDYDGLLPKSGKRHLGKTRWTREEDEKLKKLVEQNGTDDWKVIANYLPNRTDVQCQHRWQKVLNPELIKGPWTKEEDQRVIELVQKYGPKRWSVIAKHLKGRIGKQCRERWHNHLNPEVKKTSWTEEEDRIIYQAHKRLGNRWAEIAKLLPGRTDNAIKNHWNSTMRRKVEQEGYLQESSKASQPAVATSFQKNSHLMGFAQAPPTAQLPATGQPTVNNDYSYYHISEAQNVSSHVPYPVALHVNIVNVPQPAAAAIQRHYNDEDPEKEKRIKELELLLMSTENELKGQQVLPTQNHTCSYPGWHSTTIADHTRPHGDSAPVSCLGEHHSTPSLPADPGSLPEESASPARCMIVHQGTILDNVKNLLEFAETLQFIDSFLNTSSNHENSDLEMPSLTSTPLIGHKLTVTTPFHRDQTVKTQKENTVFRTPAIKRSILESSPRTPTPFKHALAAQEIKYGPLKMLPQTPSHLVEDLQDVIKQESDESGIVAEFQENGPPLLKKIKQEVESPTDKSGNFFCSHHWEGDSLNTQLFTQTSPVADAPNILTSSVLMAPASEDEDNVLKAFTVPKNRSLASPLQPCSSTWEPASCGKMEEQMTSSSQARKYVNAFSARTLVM
Hepatocyte nuclear factor 4-alpha (Homo sapiens), sequence (P41235 whole entry, looked up): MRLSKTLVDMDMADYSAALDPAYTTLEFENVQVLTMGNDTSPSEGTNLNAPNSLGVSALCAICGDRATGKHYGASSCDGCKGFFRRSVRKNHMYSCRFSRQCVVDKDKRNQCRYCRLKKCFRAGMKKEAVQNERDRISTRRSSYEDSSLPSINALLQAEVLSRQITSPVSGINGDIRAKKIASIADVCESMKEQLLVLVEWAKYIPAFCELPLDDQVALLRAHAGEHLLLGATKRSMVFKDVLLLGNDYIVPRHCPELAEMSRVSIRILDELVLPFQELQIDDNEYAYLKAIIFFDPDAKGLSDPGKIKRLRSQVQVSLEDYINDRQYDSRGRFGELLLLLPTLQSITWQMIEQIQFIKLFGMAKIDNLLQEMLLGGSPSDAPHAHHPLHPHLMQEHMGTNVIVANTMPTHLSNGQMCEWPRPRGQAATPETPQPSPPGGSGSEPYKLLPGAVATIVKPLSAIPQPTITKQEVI
Myc proto-oncogene protein (Homo sapiens), sequence (P01106 whole entry, looked up): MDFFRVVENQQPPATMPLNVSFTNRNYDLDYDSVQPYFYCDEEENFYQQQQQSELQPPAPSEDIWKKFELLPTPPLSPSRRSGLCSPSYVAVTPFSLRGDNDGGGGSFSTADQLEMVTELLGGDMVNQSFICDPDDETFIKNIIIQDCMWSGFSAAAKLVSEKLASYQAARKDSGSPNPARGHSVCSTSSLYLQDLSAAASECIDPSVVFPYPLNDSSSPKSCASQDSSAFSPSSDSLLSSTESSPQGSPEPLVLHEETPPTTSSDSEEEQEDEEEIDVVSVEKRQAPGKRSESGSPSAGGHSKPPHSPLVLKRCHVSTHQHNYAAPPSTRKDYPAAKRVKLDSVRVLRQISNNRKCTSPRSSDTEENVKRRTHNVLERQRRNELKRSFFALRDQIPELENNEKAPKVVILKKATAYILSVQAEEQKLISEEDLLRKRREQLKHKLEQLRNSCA
Oxysterols receptor LXR-alpha (Homo sapiens), sequence (Q13133 whole entry, looked up, the tested form may be a part): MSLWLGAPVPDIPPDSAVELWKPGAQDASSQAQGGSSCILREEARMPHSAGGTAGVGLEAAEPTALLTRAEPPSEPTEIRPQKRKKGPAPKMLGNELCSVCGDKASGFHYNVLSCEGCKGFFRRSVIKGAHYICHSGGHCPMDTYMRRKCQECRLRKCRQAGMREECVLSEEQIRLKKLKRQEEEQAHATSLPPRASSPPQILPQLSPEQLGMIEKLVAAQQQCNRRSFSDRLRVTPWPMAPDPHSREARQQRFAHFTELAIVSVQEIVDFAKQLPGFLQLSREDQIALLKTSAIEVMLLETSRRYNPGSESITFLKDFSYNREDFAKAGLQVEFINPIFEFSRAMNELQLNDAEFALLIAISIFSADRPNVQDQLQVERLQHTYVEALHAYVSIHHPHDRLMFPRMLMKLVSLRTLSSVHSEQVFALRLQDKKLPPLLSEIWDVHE
Cellular tumor antigen p53 (Homo sapiens), sequence (P04637 whole entry, looked up): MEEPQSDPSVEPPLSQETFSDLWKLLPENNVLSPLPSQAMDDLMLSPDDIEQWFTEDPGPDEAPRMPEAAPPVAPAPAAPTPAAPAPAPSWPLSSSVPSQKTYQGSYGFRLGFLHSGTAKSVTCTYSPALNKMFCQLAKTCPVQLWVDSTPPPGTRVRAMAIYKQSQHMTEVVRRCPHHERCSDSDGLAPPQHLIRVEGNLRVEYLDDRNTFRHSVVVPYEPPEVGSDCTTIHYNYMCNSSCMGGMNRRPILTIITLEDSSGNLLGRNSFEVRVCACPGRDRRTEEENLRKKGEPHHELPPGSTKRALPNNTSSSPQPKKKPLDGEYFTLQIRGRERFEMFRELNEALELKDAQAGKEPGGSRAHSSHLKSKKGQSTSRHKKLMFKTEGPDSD
Oxysterols receptor LXR-beta (Homo sapiens), sequence (P55055 whole entry, looked up, the tested form may be a part): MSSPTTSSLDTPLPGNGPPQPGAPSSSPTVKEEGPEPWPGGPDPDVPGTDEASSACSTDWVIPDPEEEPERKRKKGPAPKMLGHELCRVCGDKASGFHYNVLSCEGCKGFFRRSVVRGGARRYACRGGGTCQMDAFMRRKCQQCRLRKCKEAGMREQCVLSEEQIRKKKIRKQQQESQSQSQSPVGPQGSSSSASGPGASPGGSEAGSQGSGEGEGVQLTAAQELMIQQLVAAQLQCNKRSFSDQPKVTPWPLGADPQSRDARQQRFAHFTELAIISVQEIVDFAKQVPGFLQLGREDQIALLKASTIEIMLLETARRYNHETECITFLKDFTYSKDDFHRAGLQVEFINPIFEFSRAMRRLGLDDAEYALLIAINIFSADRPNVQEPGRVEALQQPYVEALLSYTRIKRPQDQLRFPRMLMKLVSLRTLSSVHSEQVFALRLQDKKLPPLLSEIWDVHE

Usually AC50 stands for the concentration at which the activity in the assay is half-maximal. In the case of `CC(C)(C)c1csc(-c2cc3cc(OCc4ccccc4CC(=O)O)ccc3o2)n1`, the outcome in assay [1], in assay [2], in [3], in [4], in assay [5] and in assay [6] was inactive. In addition, the result in assay [7] and in [10] was inactive. In addition, the AC50 in assay [8] was 8.91 µM (active); in [9] it was 33.4 µM (active); in assay [11], 35.7 µM (active); in assay [12], 20.5 µM (active); in assay [13], 29.8 µM (active); in assay [14], 22.4 µM (active).

Regarding `CCCCCCCCOC(=O)c1cc(O)c(O)c(O)c1`, the AC50 in assay [2] was 43 µM (active); in assay [15], 52.2 µM (active); in [17] it was 24.2 µM (active); in [8], 5.96 µM (active); in assay [11], 20 µM (active); in assay [12], 36.3 µM (active). Besides, the AC50 in assay [13] is 32.5 µM (active); in assay [14] it was 17.3 µM (active). In addition, the outcome in [16], in assay [3], in assay [4], in assay [5], in assay [6] and in [7] was inactive. The outcome in assay [18], in [9] and in [10] was inactive.

With `Cc1oc2c(NC(=O)c3c(Cl)cccc3Cl)cccc2c1C(C)(C)O`, the result in [2], in assay [15], in [4], in [17], in assay [5] and in assay [6] was inactive. Further, the result in assay [7], in assay [8], in assay [9] and in assay [13] was inactive. Besides, the AC50 in assay [10] was 25.6 µM (active); in assay [11] it was 4.29 µM (active); in [12], 25.7 µM (active); in [14], 7.04 µM (active).

For the molecule `Cc1cn([C@H]2C[C@H](N=[N+]=[N-])[C@@H](CO)O2)c(=O)[nH]c1=O`, the molecule was classed as inactive in assay [2], in assay [19], in assay [16], in [3], in [4] and in assay [5]. The molecule was called inactive in assay [6], in [7], in assay [18], in [8], in assay [9] and in assay [10]. The result in [11], in assay [12], in assay [13] and in assay [14] was inactive.

With `CC/C(=C(/CC)c1ccc(O)cc1)c1ccc(O)cc1`, the result in [2], in assay [15], in [16], in [3], in assay [4] and in assay [17] was inactive. Moreover, the result in assay [5], in assay [6], in assay [20], in [7], in assay [8] and in [9] was inactive. Moreover, in assay [10], the call was inactive. Moreover, the AC50 is 13.9 µM (active) in assay [20]; 18.6 µM (active) in [7]; 12.7 µM (active) [middle of 4 runs] in assay [8]; 16.7 µM (active) and 11.1 µM (active) and 16.6 µM (active) in [9]; 11.1 µM (active) in [10]; 27.1 µM (active) in assay [11]. In addition, the AC50 in assay [12] is 16.6 µM (active); in [13], 32.5 µM (active); in [14], 27.6 µM (active).

Regarding `CC[C@H](NC(=O)c1cc(F)ccc1NS(=O)(=O)c1cccc2cccnc12)c1ccccc1`, the molecule was classed as inactive in assay [2], in assay [3], in assay [4], in assay [17], in assay [5] and in [6]. Further, the call in assay [7], in [18], in assay [9], in [10], in assay [11] and in assay [12] was inactive. In addition, the outcome in [13] and in assay [14] was inactive. The AC50 in assay [8] was 0.13 µM (active).
